A selection: hits, their analogues and other compounds. The true share with any hit is near 8.7%.
VACV Venus inh: inhibitors of vaccinia virus (Venus reporter) | Vaccinia virus Venus reporter expression, fluorescence | Potency, µM (titrated, usually from 36.5 µM), usual class: inhibitors | 330,000 tested, 0.46% active; calls by dose curve; tested in A549 cells; note: nearly all actives have a fitted effect of over 30% in size
VACV mCherry inh: inhibitors of vaccinia virus infection (mCherry reporter signal). AID 720579. Vaccinia virus mCherry reporter infection, fluorescence. Potency, µM (highest dose often 36.5 µM), hits mostly inhibitors. 310,000 tested, 0.63% active; calls by dose curve; tested in A549 cells; note: nearly all actives have a fitted effect of over 35% in size
Pf growth 48h: P. falciparum growth inhibition at 48 hours (one generation) | P. falciparum luciferase growth in erythrocytes, 48 h | Potency, µM (highest dose often 28.7 µM), actives largely listed as inhibitors | 310,000 tested, 5.9% active | AID 504832
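Here the parasites carry a stable luciferase gene and grow inside erythrocytes in Albumax-based RPMI medium with compound for one erythrocytic cycle. Activity is scored as loss of luminescent signal.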
Pf growth 96h: P. falciparum growth inhibition at 96 hours; P. falciparum luciferase reporter growth, 96 h; Potency, µM (doses to about 28.7 µM), usual class: inhibitors; 320,000 tested, 6.9% active
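Erythrocytes infected with luciferase-expressing P. falciparum were dispensed at 2% hematocrit and 0.05% parasitemia (final), then incubated with compounds 96 hours at 37 C in 5% CO2. Luminescence after detection reagent addition reported growth.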
AMA1-RON2 inh: inhibitors of Plasmodium falciparum AMA1-RON2 interaction; AlphaScreen AMA1-biotinylated RON2 peptide binding; Potency, µM (highest dose often 58.2 µM), hits mostly inhibitors; 360,000 tested, 0.2% active; AID 720542; note: nearly all actives have a fitted effect of over 45% in size
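AMA1 (3D7) with his tag at 25 nM final met compounds first, then biotinylated RON2 peptide at 25 nM; detection used donor plus acceptor beads, 10 µg/mL apiece, read by AlphaScreen after 30 min at room temperature.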
Of the large screens only hits and unclear results are named; the others gave an inactive call. Unless noted, calls come from the whole dose curve; as a rule, active = well fitted curve in the direction sought with a large enough effect; inconclusive = small, poorly fitted or top-dose-only effect, or another doubt; inactive = no such curve, though single readings can be large; an effect the other way counts as inactive or inconclusive.

Cc1ccnc(N2C(=O)c3cccc4c([N+](=O)[O-])ccc(c34)C2=O)c1	none
COC(=O)c1c(NC(=O)Cc2coc3cc(C)ccc23)sc2c1CCC2	none (no result: Pf growth 48h, Pf growth 96h, AMA1-RON2 inh)
O=C(COc1ccccc1C(=O)Nc1ccccc1)NCCCCc1ccccc1	none (no result: Pf growth 48h, Pf growth 96h, AMA1-RON2 inh)
Cc1oc(-c2ccccc2)nc1CN1C(=O)C(C)N=C(c2ccccc2F)c2cc(Cl)ccc21 (stereo not given)	Pf growth 48h inconclusive, Pf growth 96h 2.3µM
COc1ccc(S(=O)(=O)N2CCCCC2)cc1NC(=O)CSc1ncnc2ccccc12	VACV Venus inh inconclusive, VACV mCherry inh inconclusive, Pf growth 48h 11.7µM, Pf growth 96h 2.33µM
C/C(=N/Nc1nc(-c2ccccc2)cc(-c2ccc(F)cc2)n1)c1cccc(N)c1	VACV Venus inh inconclusive, VACV mCherry inh 22.4µM, Pf growth 48h inconclusive
CC(CNC(=O)CCn1ccc2cc(S(=O)(=O)N3CCCC3)ccc21)c1ccccc1 (stereo not given)	Pf growth 48h inconclusive, Pf growth 96h 12µM
O=C(c1csc(Nc2ccccc2Cl)n1)N1CCCC1	Pf growth 96h 2.33µM
O=C(Nc1ncc(Cc2ccccc2Cl)s1)c1ccc([N+](=O)[O-])cc1	Pf growth 96h inconclusive
CC(=O)/C(C#N)=C1\NC(=O)C(Cc2ccc(F)cc2)S1 (stereo not given)	Pf growth 48h inconclusive
COc1ccc(F)cc1S(=O)(=O)Nc1ccc2c(c1)CCCN2C(=O)c1cccs1	none (no result: Pf growth 48h, Pf growth 96h, AMA1-RON2 inh)
Cc1ccc(-c2cc(C(=O)N3CCN(S(=O)(=O)c4ccc(Br)cc4)CC3)[nH]n2)cc1C	VACV Venus inh inconclusive (no result: Pf growth 48h, Pf growth 96h, AMA1-RON2 inh)
CC(C)[C@@]1(NC(=O)[C@@H]2C=C3c4cccc5[nH]cc(c45)C[C@H]3N(C)C2)O[C@@]2(O)[C@@H]3CCCN3C(=O)[C@H](Cc3ccccc3)N2C1=O	Pf growth 48h 2.9µM, Pf growth 96h 2.3µM (no result: VACV Venus inh, VACV mCherry inh, AMA1-RON2 inh)
OC(CNCc1cccc(Cl)c1)c1ccccc1 (stereo not given)	Pf growth 48h 2.1µM
CCN(CC)CCCNC(=O)c1ccccc1NC(=O)C1=CSCCO1	none (no result: VACV Venus inh, VACV mCherry inh)
CSc1ccc(CNC(=O)c2cc3cc(S(=O)(=O)N4CCCCC4)ccc3n2C)cc1	VACV Venus inh inconclusive (no result: Pf growth 48h, Pf growth 96h, AMA1-RON2 inh)
CCN(CC)C(=O)c1ccc2c(c1)N(Cc1c(F)cccc1Cl)C(=O)c1ccccc1S2	none (no result: Pf growth 48h, Pf growth 96h, AMA1-RON2 inh)
Cc1ccc(C)c(N2CCN(CCCNC(=O)Cn3c(-c4cccs4)cc4ccccc43)CC2)c1	none (no result: Pf growth 48h, Pf growth 96h, AMA1-RON2 inh)
COc1ccc(C)cc1NC(=O)CSc1nc(=O)n(Cc2ccncc2)c2c1CCC2	none (no result: Pf growth 48h, Pf growth 96h, AMA1-RON2 inh)
CCn1c(CNC(=O)c2cccs2)nnc1SCC(=O)Nc1ccc(Cl)cc1	Pf growth 48h 10µM, Pf growth 96h 9.3µM (no result: VACV Venus inh, VACV mCherry inh)
CCOC(=O)c1cnn(Cc2cccc(Cl)c2)c1C	Pf growth 48h 13µM, Pf growth 96h inconclusive
Cc1cccc(CNC(=O)C(C)n2nc(C)c3c(C)n(-c4ccccc4)nc3c2=O)c1 (stereo not given)	Pf growth 48h inconclusive, Pf growth 96h 10µM
COc1cccc(NC(=O)Cn2c(=O)n(CCC(=O)NCc3ccccc3OC)c(=O)c3ccccc32)c1	none (no result: Pf growth 48h, Pf growth 96h, AMA1-RON2 inh)
ClCc1nnc(-c2cc3c(s2)CCCC3)o1	Pf growth 48h inconclusive, Pf growth 96h 10µM
COC(=O)c1c(NC(=O)Cc2coc3ccc(C(C)C)cc23)sc2c1CCC2	none (no result: Pf growth 48h, Pf growth 96h, AMA1-RON2 inh)
O=C(Nc1ccc(F)cc1)C1CCN(S(=O)(=O)c2ccc3[nH]c(=O)oc3c2)CC1	Pf growth 96h 13µM
CCn1cc(C(=O)O)c(=O)c2cnc(N3CCN(C(=S)Nc4ccccc4Cl)CC3)nc21	Pf growth 48h 0.37µM, Pf growth 96h 0.828µM (no result: VACV Venus inh, VACV mCherry inh)
Cc1ccc(CCNC(=O)C(C)n2nc(C)c3c(C)n(-c4ccc(C)cc4)nc3c2=O)cc1 (stereo not given)	VACV mCherry inh inconclusive (no result: Pf growth 48h, Pf growth 96h, AMA1-RON2 inh)
COc1ccc(C(CC(=O)N2CCCC(C)C2)c2c(OC)cc(OC)c3ccc(=O)oc23)cc1 (stereo not given)	Pf growth 48h 11.7µM, Pf growth 96h inconclusive
COc1ccc(-n2ccc(-c3nn(-c4cccc(C(F)(F)F)c4)ccc3=O)n2)cc1	VACV Venus inh inconclusive, Pf growth 48h 7.4µM, Pf growth 96h 3.3µM (no result: VACV mCherry inh)
CC(=O)c1ccc(-c2cccc([C@H]3[C@@H]4C=CC[C@@H](C)[C@@H]4C(=O)N3Cc3ccccc3)c2)cc1	none (no result: Pf growth 48h, Pf growth 96h)
CC(C)(C)OC(=O)N1CCC[C@H]1c1nnc(SCc2ccccc2Cl)o1	VACV Venus inh inconclusive, Pf growth 48h inconclusive, Pf growth 96h inconclusive (no result: VACV mCherry inh)

Source: PubChem
